Experimental data as given in PubChem BioAssay (NCI).
About 79,000 compounds went through this panel and 15% of them were active in at least one assay; those are over-represented in the sample as a whole. The source made the active and inactive calls. Rule as the data show it: active = growth inhibition above about 70%; inactive = the rest.

Assays:
[1] = NCI Yeast Anticancer Drug Screen. Data for the mec2-1 strain (AID 157); conditions: S. cerevisiae mec2-1 strain, hits give high values
Summary of the method: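 Each compound was tested on mec2-1 yeast, a strain altered in DNA damage repair or cell cycle control. Growth inhibition is reported relative to vehicle.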

[2] = NCI Yeast Anticancer Drug Screen. Data for the rad14 strain (AID 159);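 also: 0% = growth of vehicle-treated control cultures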; conditions: S. cerevisiae rad14 strain growth inhibition, hits give high values
Summary of the method: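 Growth inhibition vs vehicle controls; genetically altered yeast strain (DNA damage repair defect) treated with test compounds.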

[3] = NCI Yeast Anticancer Drug Screen. Data for the sgs1 mgt1 strain (AID 161);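 also: 0% = growth of cultures given vehicle only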; conditions: S. cerevisiae sgs1 mgt1 strain, hits give high values
Summary of the method: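 Genetically altered yeast, compound exposure, growth inhibition relative to vehicle.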

[4] = NCI Yeast Anticancer Drug Screen. Data for the CLN2oe strain (AID 163);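 also: 0% = growth of vehicle-only control cultures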; conditions: S. cerevisiae CLN2oe strain, hits give high values
Summary of the method: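 First, the altered yeast strain was treated with each compound; second, its growth was measured; finally, inhibition was derived by comparison with vehicle controls.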

[5] = NCI Yeast Anticancer Drug Screen. Data for the cln2 rad14 strain (AID 165);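 also: 0% = growth equal to vehicle treated cultures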; conditions: S. cerevisiae cln2 rad14 strain, hits give high values
Summary of the method: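 Test compounds were added to cln2 rad14 yeast cultures; inhibition of growth was then determined by comparison with vehicle treatment.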

[6] = NCI Yeast Anticancer Drug Screen. Data for the bub3 strain (AID 167); conditions: S. cerevisiae bub3 mutant strain, hits give high values
Summary of the method: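 Readout: yeast growth inhibition, expressed relative to vehicle-only wells. The test organism is a mutant strain from a panel with lesions in DNA repair or checkpoint genes.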

[7] = NCI Yeast Anticancer Drug Screen. Data for the wt2 strain (AID 169);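 also: 0% = growth of vehicle-treated yeast cultures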; conditions: S. cerevisiae wt2 strain growth inhibition, hits give high values
Summary of the method: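 The panel's yeast strains carry defined changes in DNA repair or cell cycle genes. Each strain is grown with compound, and growth loss is scored relative to vehicle.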

[8] = NCI Yeast Anticancer Drug Screen. Data for the mlh1 strain (AID 171);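 also: 0% = growth of vehicle-treated control cultures of the same strain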; conditions: S. cerevisiae mlh1 strain growth inhibition, hits give high values
Summary of the method: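 Inhibition values reflect reduced yeast growth in the presence of compound, referenced to vehicle controls, using a strain chosen for its alteration in DNA repair or cell cycle control.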

[9] = NCI Yeast Anticancer Drug Screen. Data for the sgs1 strain (AID 173);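 also: 0% = growth of vehicle-only control cultures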; conditions: S. cerevisiae sgs1 mutant, hits give high values
Summary of the method: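 Vehicle-treated cultures served as reference for growth inhibition of a yeast strain altered in DNA damage repair or cell cycle control after compound exposure.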

[10] = NCI Yeast Anticancer Drug Screen. Data for the mlh1 rad18 strain (AID 175); conditions: S. cerevisiae mlh1 rad18 strain growth inhibition, hits give high values
Summary of the method: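 Inhibition values reflect reduced growth of mutant yeast versus vehicle-treated controls following compound exposure; the mutations affect DNA damage repair.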

[11] = NCI Yeast Anticancer Drug Screen. Data for the rad18 strain (AID 177); conditions: S. cerevisiae rad18 mutant growth inhibition, hits give high values
Summary of the method: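 Steps: expose repair-mutant yeast to compound; measure growth; express as inhibition relative to vehicle control.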

[12] = NCI Yeast Anticancer Drug Screen. Data for the rad52 strain (AID 147);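 also: 0% = growth of vehicle-treated control cultures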; conditions: S. cerevisiae rad52 mutant growth inhibition, hits give high values
Summary of the method: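 Inhibition of yeast growth, referenced to vehicle controls, was the measured output for a strain with defective DNA damage repair.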

[13] = NCI Yeast Anticancer Drug Screen. Data for the rad50EPP+ strain (AID 151);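 also: 0% = growth of vehicle-treated control cultures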; conditions: S. cerevisiae rad50 mutant strain, hits give high values
Summary of the method: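 Genetically defined yeast (rad50EPP+, DNA damage repair alteration) is grown with compound, and inhibition of growth is expressed relative to vehicle-treated controls.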

[14] = NCI Yeast Anticancer Drug Screen. Data for the mgt1 strain (AID 153); conditions: S. cerevisiae mgt1 mutant growth inhibition, hits give high values
Summary of the method: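 In the mgt1 strain, test compounds were added and growth inhibition was determined relative to vehicle-treated controls.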

[15] = NCI Yeast Anticancer Drug Screen. Data for the rad50 strain (AID 155);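 also: 0% = growth of vehicle-only cultures of the same strain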; conditions: S. cerevisiae rad50 strain growth inhibition, hits give high values
Summary of the method: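 Readout: growth inhibition relative to vehicle-treated cultures. Compound exposure was carried out in a genetically defined yeast strain deficient in DNA damage repair.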

[16] = at 5.0 µM (retest, dose inferred, filed as 0.5)
[17] = at 50.0 µM (retest, dose inferred, filed as 5.0)

Measured: growth inhibition

CN(C)CCn1c2c3ccccc3ccc2c2oc(=O)c3ccccc3c21
active: [1]; at 100.0 µM 91% | [2]; at 33.0 µM 95% | [2]; at 100.0 µM 91% | [3]; [17] 93% | [3]; at 50.0 µM 89% | [4]; at 33.0 µM 90% | [4]; at 100.0 µM 89% | [5]; [17] 93% | [5]; at 50.0 µM 84.5% | [6]; at 33.0 µM 93% | [6]; [17] 95% | [6]; at 50.0 µM 86.8% | [6]; at 100.0 µM 95% | [7]; at 33.0 µM 95% | [7]; at 100.0 µM 95% | [8]; at 33.0 µM 95% | [8]; at 100.0 µM 92% | [9]; at 33.0 µM 93% | [9]; at 100.0 µM 92% | [10]; [17] 96% | [10]; at 50.0 µM 82.7% | [11]; at 33.0 µM 94% | [11]; at 100.0 µM 91%
inactive: [2]; at 1.2 µM 3% | [2]; at 3.7 µM -2% | [2]; at 11.0 µM 35% | [3]; [16] -1% | [4]; at 1.2 µM -2% | [4]; at 3.7 µM -3% | [4]; at 11.0 µM 36% | [5]; [16] 4% | [6]; at 1.2 µM -8% | [6]; at 3.7 µM 10% | [6]; [16] 3% | [6]; at 11.0 µM 19% | [7]; at 1.2 µM 12% | [7]; at 3.7 µM 3% | [7]; at 11.0 µM 41% | [8]; at 1.2 µM -10% | [8]; at 3.7 µM -6% | [8]; at 11.0 µM 42% | [9]; at 1.2 µM 12% | [9]; at 3.7 µM 16% | [9]; at 11.0 µM 50% | [10]; [16] 10% | [11]; at 1.2 µM 0% | [11]; at 3.7 µM -7% | [11]; at 11.0 µM 53%

Brc1ccc(-c2cc3c(cc2C2SCCS2)OCO3)cc1
active: [3]; [17] 70% | [6]; [17] 74% | [9]; at 100.0 µM 76% | [10]; [17] 76%
inactive: [12]; at 1.2 µM -21% | [12]; at 3.7 µM -21% | [12]; at 11.0 µM -16% | [12]; at 33.0 µM 8% | [12]; at 100.0 µM 27% | [13]; at 1.2 µM -4% | [13]; at 3.7 µM -10% | [13]; at 11.0 µM 9% | [13]; at 33.0 µM 29% | [13]; at 100.0 µM 51% | [14]; at 1.2 µM -52% | [14]; at 3.7 µM -45% | [14]; at 11.0 µM -36% | [14]; at 33.0 µM -6% | [14]; at 100.0 µM 50% | [15]; at 1.2 µM -23% | [15]; at 3.7 µM -13% | [15]; [16] -19% | [15]; at 11.0 µM -13% | [15]; at 33.0 µM 14% | [15]; [17] 48% | [15]; at 50.0 µM 63.8% | [15]; at 100.0 µM 30% | [1]; at 1.2 µM -29% | [1]; at 3.7 µM -29% | [1]; [16] -57% | [1]; at 11.0 µM -31% | [1]; at 33.0 µM -27% | [1]; [17] 11% | [1]; at 50.0 µM 22.2% | [1]; at 100.0 µM -15% | [2]; at 1.2 µM -35% | [2]; at 3.7 µM -24% | [2]; at 11.0 µM -30% | [2]; at 33.0 µM -7% | [2]; at 100.0 µM 25% | [3]; [16] -18% | [3]; at 50.0 µM 66.6% | [4]; at 1.2 µM -18% | [4]; at 3.7 µM -25% | [4]; at 11.0 µM -28% | [4]; at 33.0 µM -10% | [4]; at 100.0 µM 13% | [5]; [16] 9% | [5]; [17] 32% | [5]; at 50.0 µM 21.1% | [6]; at 1.2 µM -16% | [6]; at 3.7 µM -8% | [6]; [16] 5% | [6]; at 11.0 µM -15% | [6]; at 33.0 µM 2% | [6]; at 50.0 µM 44.9% | [6]; at 100.0 µM 22% | [7]; at 1.2 µM -1% | [7]; at 3.7 µM -11% | [7]; at 11.0 µM -15% | [7]; at 33.0 µM 13% | [7]; at 100.0 µM 43% | [9]; at 1.2 µM 3% | [9]; at 3.7 µM 9% | [9]; at 11.0 µM 5% | [9]; at 33.0 µM 52% | [10]; [16] -8% | [10]; at 50.0 µM 33.5% | [11]; at 1.2 µM -23% | [11]; at 3.7 µM -27% | [11]; at 11.0 µM -29% | [11]; at 33.0 µM 20% | [11]; at 100.0 µM 56%
